Hits are enriched below; roughly 12% of the tested compounds scored in any of these assays.
USP30 inh – inhibitors of human USP30 deubiquitinase. Ubiquitin carboxyl-terminal hydrolase 30 (Homo sapiens), Q70CQ3. inhibition, % at 25 µM. purified USP30, Ub-rhodamine cleavage fluorescence. hit rate 5.3% among 47,000. AID 1645860, 2021
USP7 inh – inhibitors of human USP7 deubiquitinase; Ubiquitin carboxyl-terminal hydrolase 7 (Homo sapiens), Q93009; purified USP7, Ub-rhodamine cleavage fluorescence; inhibition, % at 20 µM; hit rate 0.3% among 47,000; AID 1645854, 2021
USP8 block – inhibitors of human USP8 deubiquitinase. Ubiquitin carboxyl-terminal hydrolase 8 (Homo sapiens), P40818. hit rate 4.2% among 47,000. purified USP8, Ub-rhodamine cleavage fluorescence, 30 min. inhibition, % at 20 µM. AID 1645853, 2021
UCHL1 inh – inhibitors of human UCHL1 deubiquitinase | Ubiquitin carboxyl-terminal hydrolase isozyme L1 (Homo sapiens), P09936 | purified UCHL1, Ub-rhodamine cleavage fluorescence | inhibition, % at 20 µM | hit rate 0.2% among 47,000 | AID 1645859, 2021
USP10 inh – inhibitors of human USP10 deubiquitinase. Ubiquitin carboxyl-terminal hydrolase 10 (Homo sapiens), Q14694. purified USP10, Ub-rhodamine fluorescence, 60 min. inhibition, % at 20 µM. hit rate 1.1% among 47,000
USP17 inh – inhibitors of human USP17 deubiquitinase; Ubiquitin carboxyl-terminal hydrolase 17-like protein 5 (Homo sapiens), A8MUK1; purified USP17, Ub-rhodamine cleavage fluorescence, 3 h; inhibition, % at 50 µM; hit rate 6.5% among 47,000
A number is an active result; i = inactive; nt = not tested or not shown. Rule as the data show it: active = inhibition above about 30%; inactive = the rest.

SMILES	USP30 inh	USP7 inh	USP8 block	UCHL1 inh	USP10 inh	USP17 inh
COc1ccccc1OCC(=O)Nc1cccc2ccc(C)nc12	34	i	i	i	i	47
COc1ccc(-c2cc(-c3nnc(CSc4nnc(C)n4-c4ccccc4)o3)c3ccccc3n2)cc1OC	i	i	i	i	i	36
O=S(=O)(c1ccc(Cl)cc1)N1CCN(Cc2nnnn2-c2ccc(F)cc2)CC1	i	i	i	i	i	i
Cc1cn2c3c(=O)n(C)c(=O)n(C)c3nc2n1Cc1ccccc1	i	i	i	i	i	i
COc1ccc(NC(=O)C(C)OC(=O)CNC(=O)c2ccc(Cl)cc2Cl)cc1 (centres undefined)	i	i	i	i	i	i
O=C(c1cn(-c2ccccc2)nc1-c1cccc(Br)c1)N1CCCCC1	i	i	i	i	i	i
COc1ccc(CCn2c(-c3ccccc3C)nc3c(c(=O)c4ccccc4n3C)c2=O)cc1	i	i	i	i	i	nt
CC1CCN(C(=O)c2cnn(-c3ccc(Cl)cc3)c2C2CCNCC2)CC1	i	i	i	i	i	i
CC(=O)c1ccc(NC(=O)CC2C(=O)Nc3nc4ccccc4n32)cc1 (centres undefined)	i	i	i	i	i	74.6
Clc1ccc(CN2CC3(CCN(Cc4ccccc4)C3)C2)cc1	i	i	i	i	i	i
O=C(c1ccc(Br)o1)N1CCCC(c2nc3ccccc3s2)C1 (centres undefined)	i	i	i	i	i	i
O=c1[nH]c(-c2ccncc2)nc2c1CCN(Cc1cccn1-c1cccnc1)C2	i	i	58	i	i	i
Cc1ccc(S(=O)(=O)Nc2cc(N3CCCS3(=O)=O)ccc2C)cc1	i	i	i	i	i	i
O=C1CC(c2ccccc2)n2nc(NC(=O)c3ccccc3)nc2N1 (centres undefined)	i	i	i	i	i	i
Cc1ccc(C)c(CN2C(=O)c3ccccc3S(=O)c3ccc(C(=O)N4CCN(c5ccccn5)CC4)cc32)c1 (centres undefined)	39	i	i	i	i	i
Cc1ccccc1NC(=O)Cn1c(=O)c2c(ncn2C2CCCC2)n(Cc2ccccc2)c1=O	i	i	39	i	i	i
COc1ccccc1-c1cc(NC(C)=O)c2ncc(-c3ccc(S(C)(=O)=O)cc3)n2c1	i	i	69	i	i	39
COc1ccccc1C(=O)N(Cc1ccccc1)C(C)(C)c1ccccc1	36	i	i	i	i	i
Cc1cc(=O)n2[nH]c(CNc3cccc(C(F)(F)F)c3)nc2n1	31	i	i	i	i	i
O=C1Nc2ccccc2C(=O)C1C(c1ccc(Cl)cc1)C1C(=O)Nc2ccccc2C1=O (centres undefined)	41.1	i	34.5	i	54.1	88.2
Cc1cc(-c2ccccc2)n(-c2cc(C)c3ccccc3n2)n1	i	i	i	i	i	i
Cc1cnc2n1CCN(C)C21CCN(C(=O)c2ccc(Cl)cc2)CC1	i	i	i	i	i	i
Cc1ccc(-c2cc(C#N)c(=O)n(Cc3ccc(F)cc3)c2)cc1	i	i	i	i	i	40.7
O=C(Cn1c(=O)[nH]c2c(-c3ccc(F)cc3)c[nH]c2c1=O)NCc1ccc(F)cc1	i	i	31.9	i	i	i
O=C(NCc1ccc2c(c1)OCO2)c1[nH]nc2c1CCc1ccccc1-2	57	i	41	i	i	60
SMILES	USP30 inh	USP7 inh	USP8 block	UCHL1 inh	USP10 inh	USP17 inh
CCOC(=O)N1CCN(C(=O)CSc2nc3c(cnn3-c3ccc(Cl)cc3)c(=O)[nH]2)CC1	i	i	i	i	i	i
O=C(Nc1ccc2c(c1)OCCO2)c1ccc(N2CCCC2=O)cc1	67	nt	i	i	i	35
CC(C)(C)OC(=O)N[C@@H](Cc1ccccc1)C(=O)NCC1CCC(C(=O)O)CC1 (some centres undefined)	i	i	i	i	i	i
O=C(Nc1cccc(-c2ccc(N3CCOCC3)nn2)c1)c1ccccc1Br	39	i	i	i	i	41
CC(C)Oc1ccc(C(=O)Oc2ccc(-n3cnnn3)cc2)cc1	i	i	i	i	i	i
Cc1c(NC(=O)Cc2cccs2)cccc1-n1cnnn1	i	i	51	i	i	i
Cc1ccc(S(=O)(=O)c2nnn3c2nc(N2CCN(c4cc(C)ccc4C)CC2)c2ccccc23)cc1	30.2	i	i	i	i	i
Cc1ccc(Cn2cc(-c3noc(-c4ccncc4)n3)nn2)cc1	i	i	i	i	i	79
Cc1ccc(S(=O)(=O)N2CCc3nc(NC(=O)C(C)C)sc3C2)cc1	i	i	i	i	i	i

Screens (PubChem)
